FMDV RLuc = antivirals against foot and mouth disease virus replicon. FMDV replicon cells, Renilla luciferase signal. hit rate 0.32% among 120,000. Potency, µM (series often up to 57.5 µM), without a hit: at the top dose activity change, negative = inhibition, usual class: inhibitors. AID 1745857; also: nearly all actives have a fitted effect of over 55% in size
FMDV antiviral = FMDV antiviral activity by firefly signal | Potency, µM (series often up to 57.5 µM), inactives show top-dose activity change, negative = inhibition, actives largely listed as inhibitors | FMDV antiviral cell assay, firefly luciferase signal | AID 1745856 | hit rate 0.23% among 120,000; also: nearly all actives have a fitted effect of over 60% in size
Numbers without * were called inactive; ? = inconclusive; [ ] = dose if it differs, or a comment. Shown are actives, neighbours in structure and some others; about 0.45% of the full set was active somewhere. Calls follow the shape of the full dose curve. % is scaled to controls: 0 for no effect and ±100 for the full control effect; potency is read from the fitted curve at half-maximal effect.

SMILES	FMDV RLuc	FMDV antiviral
O=C(CCl)NCCC12CC3CC(CC(C3)C1)C2	11%[1.06 µM]	?
CC(C)(C)C(=O)Nc1ccc2oc(-c3cncc(Br)c3)nc2c1	25%	252%
CCS(=O)(=O)c1ncc(N(Cc2ccccc2)Cc2ccco2)c(C(=O)Nc2cccc(Cl)c2C)n1	18%	-6%
O=C(COc1ccccc1Cl)OCC(=O)c1ccc(-c2ccccc2)cc1	4%	0%
Cc1[nH]c2nc3ccccc3n2c(=O)c1Cc1ccc(Cl)cc1	-9%	-4%
O=C1CCCC2=C1C(c1ccc(Br)cc1)n1nnnc1N2 (stereo unspecified)	-5%	2%
CCC(C)NC(=O)C1CC2CCC1C2 (stereo unspecified)	-2%	9%
N#Cc1c(NC(=O)CSc2nccn2Cc2ccccc2)sc2c1CCC2	20%	94%
Cn1c(=O)c2c(ncn2CC(=O)Nc2nc(-c3cccc4ccccc34)cs2)n(C)c1=O	-7%	130%
C=Cc1c(C)n[nH]c1C	-5%	4%
Cc1nsc(N)c1C(=O)OCc1csc(-c2ccccc2)n1	1.8µM*	-13%
C/C(=N/O)c1oc2ccccc2c1C	6%	39%
Cc1ccc(C(=O)N2CCC(c3nc4cc(C(F)(F)F)ccc4s3)CC2)cn1	14µM*	?
CC1=CC(C)C(/C=N/NC(N)=S)C(C)C1 (stereo unspecified)	4%	1%
CCc1cc(CC)n(-c2nc3c(c(=O)n(CC(=O)OC)c(=O)n3C)n2C)n1	-7%	-15%
CC(CNC(=O)c1nccnc1N)c1ccccc1 (stereo unspecified)	-4%	39%
COc1ccc(NC(=O)COc2ccc(Cl)cc2)c2cccnc12	11µM*	?
Cc1ccccc1-n1nnnc1SCc1nc(N)c2ccccc2n1	-19%	17%
O=C(Nc1ccc(OC(F)(F)F)cc1)c1cc2ccccn2n1	8.9µM*	20%
CCOc1ccc2oc(=O)c(-c3ccccc3)c(C)c2c1	38%	89%
O=C(CSc1ccc(Br)cc1)NCc1ccc(CN2CCCC2)cc1	-15%	-6%
C[N+]1(CCCCCCCCCCCCCO)CCCC1	20µM*	?
O=C(CSc1nc2cc([N+](=O)[O-])ccc2o1)NCCCc1ccccc1	-4%	-9%
CN1CCN(C(C(=O)O)c2cn(C)c3cc(C(=O)O)ccc23)CC1 (stereo unspecified)	0%	1%
N#Cc1c(NC(=O)c2ccnn2C(F)F)sc2c1CCC2	3.2µM*	?
SMILES	FMDV RLuc	FMDV antiviral
C=C(C)COc1ccc2c(C)c(CCC(=O)NCc3ccc(S(N)(=O)=O)cc3)c(=O)oc2c1	7.1µM*	4.5µM*
COc1ccc(NS(=O)(=O)c2ccc(-c3cnc(C4CC4)o3)cc2)cc1OC	-13%	8.9µM*
O=C(Nc1ccc(OCc2ccccc2)cc1)c1ccc2ccccc2c1	2%	0%
CC(C)CNC(=O)c1cc2cc(N(C)S(C)(=O)=O)ccc2s1	?	44%
CCCCN(C)CC1CCN(C(=O)Nc2ccc(F)cc2)CC1	7%	9%
Cc1ccc(C)c(-c2csc(Nc3ccc(S(N)(=O)=O)cc3)n2)c1	18µM*	?
Cc1cccc(OCc2nc3c4c(ncn3n2)OC2=C(C(=O)CCC2)C4c2ccco2)c1C (stereo unspecified)	?	20µM*
Cc1ccc(-c2nc(SCC(=O)N3CCCC3c3ccc4c(c3)OCCO4)n[nH]2)cc1 (stereo unspecified)	20µM*	?
COCCN1C2=C(C(=O)CC(C)(C)C2)C(c2cccc(O)c2)C2=C1CC(C)(C)CC2=O	78%	3%
Cn1c(=O)c2c(nc(NCc3ccco3)n2Cc2ccccc2)n(C)c1=O	?	16µM*
N#Cc1ccc(CN2CCN(C(=O)C3CC=CCC3)CC2)cc1 (stereo unspecified)	0%	6%
Fc1ccccc1COc1ccc(Cl)cc1CNn1cnnc1	-11%	-9%
CCCCn1c(O)c(C2=Nc3ccccc3SC(c3cccc(O)c3)C2)c(=O)[nH]c1=O (stereo unspecified)	-12%	-5%
CC(=O)c1c(C)[nH]c(C(=O)C(C)N(C)Cc2cccc(F)c2)c1C (stereo unspecified)	4µM*	?
CCN1CCN(c2cc(-c3ccc(F)cc3)c3c(n2)CCCCCC3)CC1	11µM*	?
CC(=O)OC1CC2(O)[C@@H]3CCC4CC(OC5CC(O)C(OC6CC(O)C(OC7CC(O)C(O)C(C)O7)C(C)O6)C(C)O5)CCC4(C)[C@H]3CCC2(C)C1C1=CC(=O)OC1 (stereo partly specified)	?	0.63µM*
O=C(Cc1cccs1)Nc1c(NCc2ccccc2)c2ccccc2oc1=O	4%	5%
COc1ccc(F)cc1C(=O)/C=C/c1cccc(C#N)c1	?	3.5µM*
CCOC(=O)N1CCc2c(sc(NCc3ccc(OC)c(OC)c3OC)c2C(=O)Nc2ccc(OC)cc2OC)C1	9%	-26%
CC(C)CCC(C)NC(=O)c1ccc(CN2CCCC2=O)cc1 (stereo unspecified)	4%	97%
CCC1CN(C(=O)N2CCC(C(=O)Nc3cc(C)ccc3C)CC2)c2ccccc2O1 (stereo unspecified)	19%	0%
Cn1c(=O)c2c(ncn2CC(=O)OCc2cccc3ccccc23)n(C)c1=O	-3%	9%
COc1ccc(N(Cc2cc(CN3CCOCC3)cs2)S(=O)(=O)c2cc(C)cc(C)c2)cc1	-1%	25µM*
CC(=O)c1c(C)[nH]c(C(=O)C(C)OC(=O)c2cc(Cl)ccc2F)c1C (stereo unspecified)	16%	19%
COc1ccc(CCNc2nccn(-c3ccc(C)c(C)c3)c2=O)cc1OC	7.9µM*	?
SMILES	FMDV RLuc	FMDV antiviral
CCN(Cc1cccs1)C(=O)CCl	-13%	-8%
Cc1ccc(C(=O)NCc2ccc(N3CCCC3)nc2)cc1F	-4%	12%
COc1ccc(NC(=O)CSc2nc3nc(C)cc(C)n3n2)cc1	-17%	9%
CCCOc1ccc(C(=O)Nc2ccc(-c3cc4ccccc4oc3=O)c(C)c2)cc1	4.5µM*	7.9µM*
CCCn1ccc2c(OCC(=O)NCc3ccc(C)cc3)cccc2c1=O	13%	-10%
CC(C)=CC(=O)Nc1ccc2c(c1)-c1ccccc1C2	0%	226%
CCCn1c(NCc2ccc(C)cc2)nc2c1c(=O)n(C)c(=O)n2C	28µM*	?
N#Cc1c(NC(=O)c2nn(-c3ccccc3)c(=O)c3ccccc23)sc2c1CCCC2	1%	-4%
Cc1ccc2nc(C)c(C(=O)N3CCN(S(=O)(=O)c4ccc(F)cc4)CC3)cc2c1	3%	-8%
CCC1CN(C(=O)N2CCC(C(=O)NCc3ccccc3C)CC2)c2ccccc2O1 (stereo unspecified)	17%	-14%
COc1ccc(Cc2nc(C)c(-c3ccccc3)s2)cc1OC	10µM*	?
COc1ccc(-c2ccc(=O)n(CCNC(=O)Cc3ccccc3)n2)cc1	17%	7%
O=C(COc1ncnc2ccc(Br)cc12)Nc1ccc(F)cc1F	-4%	-5%
Nc1nccnc1C(=O)NCc1cccnc1Oc1cccc(F)c1	8%	5%
COc1ccc(NC(=O)COc2ccc3c(C)c(C)c(=O)oc3c2)cc1OC	4%	4%
CCn1c(NCc2ccccc2)nc2c1c(=O)n(C)c(=O)n2C	-5%	-10%
N#Cc1c(NC(=O)c2ccnn2C(F)F)sc2c1CCCCC2	5µM*	?
COC(=O)c1ccccc1NC(=O)NCc1nc(-c2ccc(C)cc2)oc1C	32%	24%
CCCc1nc(Cn2cnc3c2c(=O)n(C)c(=O)n3C)cs1	10µM*	10µM*
CCOC(=O)Cn1nc(C)c(NC(=O)COc2ccccc2)c1C	11%	17%

High-throughput results as filed in PubChem.
